# Screening results: PubChem BioAssay, Broad Institute
# IDE exosite FP = insulin-degrading enzyme (human) exo-site inhibition. P14735. purified IDE, FL-6b probe fluorescence polarization; active compounds read low. z-score at 20 µM. actives 6.3% (n = 17,000). AID 1259349;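 active = z-score of -3 or lower, meaning strong loss of probe binding signal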;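 also: His-tagged human IDE residues 42-1019 made in E. coli with 30 nM FL-6b probe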
# Hits are given with their value; – = inactive. Only a selection was taken, and hits are over-represented in it overall.
SMILES,IDE exosite FP
O=C(c1cnccn1)N1CC(=O)N2[C@H](C1)[C@@H](c1ccc(-c3ccccc3)cc1)[C@@H]2CO,-6
COCC(=O)N1CC(=O)N2[C@H](CO)[C@@H](c3ccc(C#Cc4cccc(OC)c4)cc3)[C@H]2C1,–
Cc1cccc(-c2ccc([C@@H]3[C@H]4CN(C(=O)c5cnccn5)CC(=O)N4[C@H]3CO)cc2)c1,-16
O=C(c1ccncc1)N1CC(=O)N2[C@H](CO)[C@H](c3ccc(C#CCC4CCCC4)cc3)[C@@H]2C1,–
O=C(Nc1cccc(F)c1)N1[C@@H]2CNC[C@H]1C2c1ccc(-c2cncnc2)cc1 (stereo partly drawn),–
O=C(c1cnccn1)N1CC(=O)N2[C@H](CO)[C@@H](c3ccc(-c4ccc(F)cc4)cc3)[C@@H]2C1,–
COc1ccc2c3c(n(C)c2c1)[C@@H](CO)N(C)CC31CN(C(=O)Nc2c(C)noc2C)C1,–
CC(C)CC#Cc1ccc([C@H]2[C@H]3CN(C(=O)Cc4ccccc4)CC(=O)N3[C@H]2CO)cc1,–
O=C(c1ccccc1F)N1CC(=O)N2[C@@H](CO)[C@H](c3ccc(C#Cc4ccccc4)cc3)[C@@H]2C1,-3.5
COc1ccc(-c2ccc([C@H]3[C@H](CO)N[C@@H]3C#N)cc2)cc1,–
C[C@@H]1CN([C@H](C)CO)C(=O)c2cc(NC(=O)Nc3cccc4ccccc34)ccc2O[C@@H](C)CCCCO[C@@H]1CN(C)S(=O)(=O)c1cn(C)cn1,-7.08
CN(C)CC(=O)N[C@@H]1CC[C@H](CCNC(=O)C2CCC2)O[C@H]1CO,–
O=C(Nc1ccccc1Cl)N1[C@@H]2CNC[C@H]1C2c1ccc(-c2ccccc2)cc1 (stereo partly drawn),–
COc1ccc(S(=O)(=O)N2CCCCN3[C@H](CO)[C@@H](c4ccc(C#CCC(C)C)cc4)[C@H]3C2)cc1,–
COc1cccc(C#Cc2ccc([C@@H]3[C@H](CO)N4C(=O)CN(C(=O)c5ccccc5)C[C@@H]34)cc2)c1,–
Cc1cccc(-c2ccc([C@@H]3[C@H]4CN(CCC(F)(F)F)CCCCN4[C@H]3CO)cc2)c1,–
O=C(NC1CCCCC1)N1CC(=O)N2[C@H](C1)[C@H](c1ccc(/C=C/c3ccccc3)cc1)[C@@H]2CO,-3.89
CO[C@@H](CN(C)C(=O)c1cc(Cl)cc(Cl)c1)[C@H](C)CN(C(=O)Nc1ccc(F)cc1)[C@@H](C)CO,–
CCC(=O)N1CCCCN2[C@@H](CO)[C@@H](c3ccc(C#Cc4ccccc4F)cc3)[C@@H]2C1,-8.15
CCCNC(=O)N1CC(=O)N2[C@H](CO)[C@H](c3ccc(-c4cccc(C)c4)cc3)[C@@H]2C1,-16
CN(C)CC(=O)N1[C@H](C#N)[C@H](c2ccccc2-c2ccc(C(=O)N(C)C)cc2)[C@H]1CO,–
CCNC(=O)[C@H]1[C@H](CO)[C@H]2Cn3c(ccc(/C=C/c4ccccc4)c3=O)[C@@H]1N2C(=O)c1ccncc1,–
O=C(c1ccccc1F)N1CC(=O)N2[C@@H](CO)[C@@H](c3ccc(C#Cc4ccccc4)cc3)[C@@H]2C1,–
CO[C@@H]1CN(C)C(=O)c2ccc(NC(=O)c3ccno3)cc2OC[C@@H](C)N(S(C)(=O)=O)C[C@H]1C,–
CCCC#Cc1ccc([C@H]2[C@H]3CN(S(=O)(=O)c4ccccc4F)CCCCN3[C@H]2CO)cc1,–
SMILES,IDE exosite FP
O=C(Cc1cccnc1)N1[C@@H](CO)[C@H](c2ccccc2)[C@@H]1CNCC1CCC1,–
COc1ccccc1-c1ccc([C@H]2[C@@H](CO)N3CCCCN(C(=O)c4cccnc4)C[C@H]23)cc1,-12.8
COCC(=O)N1CC(=O)N2[C@@H](CO)[C@H](c3ccc(C#Cc4cccc(OC)c4)cc3)[C@@H]2C1,-5
O=C(CC1CC1)N1CC(=O)N2[C@@H](CO)[C@@H](c3ccc(C#Cc4ccc(F)cc4)cc3)[C@@H]2C1,–
O=C(Nc1ccc(F)cc1)N1CC(=O)N2[C@H](CO)[C@H](c3ccc(C#Cc4ccc(F)cc4)cc3)[C@@H]2C1,–
COc1ccc(-c2ccc([C@H]3[C@H](CO)N4C(=O)CN(C(=O)C5CC5)C[C@@H]34)cc2)cc1,–
OC[C@@H]1[C@@H](c2ccccc2)C2(CN(CCC(F)(F)F)C2)N1Cc1nccs1,–
O=C(Nc1ccc(F)cc1)N1CC(=O)N2[C@H](C1)[C@H](c1ccc(C3=CCCC3)cc1)[C@@H]2CO,–
Cc1cccc(-c2ccc([C@H]3[C@@H](CO)N4CCCCN(S(=O)(=O)c5cn(C)cn5)C[C@@H]34)cc2)c1,–
O=C(NC1CCCC1)N1CC(=O)N2[C@H](C1)[C@@H](c1ccc(/C=C/c3ccccc3)cc1)[C@@H]2CO,–
CC(C)NC(=O)N1CCCCN2[C@H](CO)[C@H](c3ccc(C4=CCCC4)cc3)[C@@H]2C1,–
CCCNC[C@H]1[C@@H](c2ccc(-c3cccc(C#N)c3)cc2)[C@@H](CO)N1C(C)=O,–
O=C(Nc1ccc2c(c1)[C@H]1C[C@H](CC(=O)N3CCc4ccccc4C3)O[C@H](CO)[C@H]1O2)c1ccc2c(c1)OCO2,–
COCC#Cc1ccc([C@H]2[C@H]3CN(Cc4cncnc4)CCCCN3[C@H]2CO)cc1,–
COc1cccc(C#Cc2ccc([C@@H]3[C@H]4CN(C(C)=O)CC(=O)N4[C@H]3CO)cc2)c1,-3.9
COc1cccc(-c2ccc([C@H]3[C@H](CO)N4CCCCN(C(=O)c5ccc(F)cc5)C[C@@H]34)cc2)c1,–
